In PubChem BioAssay (Tox21):
Values without a mark were called inactive. Records with an inconclusive call do not appear. Where a call stands in place of a potency, no number is given. Active and inactive are the calls of the source. Unless noted, the call rests on the fitted dose curve.

Experiments:
[1] = Nuclear factor erythroid 2-related factor 2/antioxidant responsive element (Nrf2/ARE) small molecule agonists: qHTS cell viability counter screen in human keratinocytes (AID 1919968; active means well fitted curve in the direction sought with a large enough effect in the repeat runs; an effect the other way counts as inactive or inconclusive; further: nearly all actives have a fitted effect of over 55% in size; further: potency means the concentration at half of the fitted maximal effect)
Method in brief: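 Cells of the KeratinoSens line were plated at 1,500 per well and left for 5 h before compound transfer from DMSO stocks. After a 23 h incubation (37 C, 5% CO2), CellTiter-Fluor was added. Signal was taken as fluorescence intensity 1 h later.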

[2] = molecular target: Gonadotropin-releasing hormone receptor (Homo sapiens) (UniProt P30968); assay: Human gonadotropin-releasing hormone receptor (GnRHR) small molecule agonists, calcium flux assay in GnRHR-HEK293 cells (AID 1920063); further: nearly all actives have a fitted effect of over 35% in size; further: potency means the concentration at half of the fitted maximal effect
Method in brief: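 Compounds dissolved in DMSO are pin-transferred onto dye-loaded GnRHR-HEK293 cells, which were seeded 18 h before at 37 C/5% CO2. Calcium signal is read as fluorescence intensity at 1 s intervals for 3 min.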

[3] = molecular target: KiSS-1 receptor (Homo sapiens) (UniProt Q969F8); assay: Human kisspeptin (KISS1R) small molecule agonists, calcium flux assay in KISS1R-HEK293 cells (AID 1920064; active means well fitted curve in the direction sought with a large enough effect in the repeat runs; an effect the other way counts as inactive or inconclusive)
Method in brief: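 Cell line: HEK293, stable human KISS1R. Dye loading 1 h at 37 C after 18 h culture. Read: kinetic fluorescence, 480/540 nm, 3 min at 1 s intervals.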

[4] = G protein-coupled receptor (GPCR) small molecule agonists, calcium flux assay: HEK293 wild type cell line counter screen (AID 1920065)
Method in brief: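 Tox21 10K compounds, 15 concentrations each in triplicate, pin-transferred in DMSO onto dye-loaded cells; kinetic read at 480/540 nm for 3 min, 1 s intervals.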

[5] = p53 small molecule agonists, cell-based qHTS assay with human liver microsomes: qHTS cell viability counter screen (AID 1963579); further: nearly all actives have a fitted effect of over 45% in size
Method in brief: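 Cytotoxicity counter screen: p53RE-bla, 4,000 cells/well; 5 h settle, 37 C/5% CO2; cpd + HLM 0.5 mg/mL + NADPH 0.5 mg/mL (final); 16 h, 37 C; CellTiter-Glo, 30 min RT, luminescence.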

[6] = p53 small molecule agonists, cell-based qHTS assay with rat liver microsomes: qHTS cell viability counter screen (AID 1963580); further: nearly all actives have a fitted effect of over 45% in size
Method in brief: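 Counter screen for cytotoxicity under metabolic activation: rat liver microsomes and NADPH, 0.5 mg/mL final each, added with compounds to p53RE-bla HCT-116 cells; 16 h at 37 C, then ATP luminescence read.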

[7] = p53 small molecule agonists, cell-based qHTS assay: qHTS cell viability counter screen (AID 1963581); further: nearly all actives have a fitted effect of over 45% in size
Method in brief: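 ATP content measured by luminescence in HCT-116 p53RE-bla cells treated 16 h at 37 C, same wells as the reporter screen.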

[8] = molecular target: 5-hydroxytryptamine receptor 2A (Homo sapiens) (UniProt P28223); assay: 5-hydroxytryptamine receptor 2A (HTR2A) small molecule antagonists, cell-based qHTS assay (AID 1963586); further: nearly all actives have a fitted effect of over 45% in size
Method in brief: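 CHO cells stably expressing human HTR2A were plated for 18 h at 37 C, then loaded with calcium dye for 1 h. Compounds were preincubated 5 min at room temperature before DOI (4 nM solution) was added. Kinetic fluorescence was read for 3 min.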

[9] = molecular target: 5-hydroxytryptamine receptor 2A (Homo sapiens) (UniProt P28223); assay: 5-hydroxytryptamine receptor 2A (HTR2A) small molecule agonists, cell-based qHTS assay (AID 1963587); further: nearly all actives have a fitted effect of over 30% in size
Method in brief: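 HTR2A-CHO cells, plated 18 h at 37 C/5% CO2, dye-loaded 1 h at 37 C; compounds in DMSO added by pin tool (agonist mode). Intracellular calcium flux read as kinetic fluorescence on FDSS over 2 min at 1 s intervals.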

[10] = molecular target: Muscarinic acetylcholine receptor M1 (Homo sapiens) (UniProt P11229); assay: Cholinergic receptor muscarinic 1 (CHRM1) small molecule antagonists, cell-based qHTS assay (AID 1963588); further: nearly all actives have a fitted effect of over 40% in size
Method in brief: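 Compounds were tested at 15 concentrations in three independent runs. Dye-loaded CHRM1-CHO cells were exposed 5 min at room temperature before stimulation by acetylcholine added at 50nM. Intracellular calcium was read kinetically on FDSS for 3 min.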

[11] = molecular target: Muscarinic acetylcholine receptor M1 (Homo sapiens) (UniProt P11229); assay: Cholinergic receptor muscarinic 1 (CHRM1) small molecule agonists, cell-based qHTS assay (AID 1963589); further: nearly all actives have a fitted effect of over 35% in size
Method in brief: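 Homogeneous fluorescence calcium flux, agonist mode. Human M1-expressing CHO cells; compound dosed at 15 concentrations, three independent runs; signal sampled every 1 sec.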

[12] = cAMP Responsive Elements (CRE) small molecule agonists, cell-based qHTS assay (AID 1963590)
Method in brief: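 HEK 293T cells stably bearing CRE-bla were plated at 2,000 cells per well and rested 18 h. Compounds, positive controls or DMSO were added for 3 h at 37 C. LiveBLAzer B/G substrate was then loaded for 2 h at room temperature.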

[13] = cAMP Responsive Elements (CRE) small molecule antagonists, cell-based qHTS assay (AID 1963591; active means well fitted inhibition curve with a large enough effect in the signal ratio in the repeat runs, not every such curve was filed as active; the % refers to the signal ratio)
Method in brief: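 First, CRE-bla HEK293T cells settled 18 h at 37 C. Next, compound and 0.25 uM final NKH477 were applied for 3 h. Last, LiveBLAzer B/G substrate was loaded for 2 h at room temperature.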

[14] = molecular target: Beta-2 adrenergic receptor (Homo sapiens) (UniProt P07550); assay: Adrenergic beta2 receptor (ADRB2) small molecule antagonists, cell-based qHTS assay (AID 1963592); further: series mostly up to about 92 µM; nearly all actives have a fitted effect of over 50% in size
Method in brief: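 Assay format: CHO-ADRB2 cells, 18-20hr seeding at 37C/5% CO2, then compound plus 1nM isoproterenol agonist mix for 0.5hr RT. Homogeneous time-resolved fluorescence cAMP detection after 1hr, expressed as 665/615 nm ratio.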

[15] = molecular target: D(2) dopamine receptor (Homo sapiens) (UniProt P14416); assay: Dopamine D2 receptor (DRD2) small molecule agonists, cell-based qHTS assay (AID 1963594); further: nearly all actives have a fitted effect of over 35% in size
Method in brief: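 HEK293 cells stably expressing DRD2 were cultured 24 h at 37 C, then given Ro20-1724 (0.1 mM final) and compounds for 10 min at room temperature. NKH477 (200nM) was then added for 30 min. cAMP was read by HTRF.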

[16] = molecular target: Beta-2 adrenergic receptor (Homo sapiens) (UniProt P07550); assay: Adrenergic beta2 receptor (ADRB2) small molecule agonists, cell-based qHTS assay (AID 1963593);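 further: CHO cells stably overexpressing human ADRB2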
Method in brief: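 CHO cells stably over-expressing ADRB2 were plated overnight at 37C, then dosed with compounds plus a stimulation mix containing 100uM IBMX and 25uM Ro-20-1724 for 0.5hr at room temperature. cAMP was measured by HTRF competition, 1hr.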

[17] = molecular target: D(2) dopamine receptor (Homo sapiens) (UniProt P14416); assay: Dopamine D2 receptor (DRD2) small molecule antagonists, cell-based qHTS assay (AID 1963595; active means well fitted inhibition curve with a large enough effect in the signal ratio in the repeat runs, with a control signal flat; the % refers to the signal ratio)
Method in brief: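 Cells were plated and grown for 24 h at 37 °C. Ro20-1724 (0.1 mM final) went in first, then compound for 10 min. NKH477 (200 nM) with quinpirole (12 nM) followed for 30 min at RT, then HTRF detection reagents for 1 h.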

Chain of Gonadotropin-releasing hormone receptor (Homo sapiens) (P30968 whole entry, looked up): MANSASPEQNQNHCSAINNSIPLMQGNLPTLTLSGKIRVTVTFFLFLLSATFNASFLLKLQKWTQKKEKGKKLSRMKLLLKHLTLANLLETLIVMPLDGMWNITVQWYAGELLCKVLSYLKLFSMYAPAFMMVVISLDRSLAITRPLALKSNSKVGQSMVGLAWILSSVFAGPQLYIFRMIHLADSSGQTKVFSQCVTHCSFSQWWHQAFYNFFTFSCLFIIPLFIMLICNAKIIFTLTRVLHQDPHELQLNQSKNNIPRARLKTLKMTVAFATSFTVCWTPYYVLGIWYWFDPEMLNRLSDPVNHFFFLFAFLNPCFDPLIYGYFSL
Chain of KiSS-1 receptor (Homo sapiens) (Q969F8 whole entry, looked up): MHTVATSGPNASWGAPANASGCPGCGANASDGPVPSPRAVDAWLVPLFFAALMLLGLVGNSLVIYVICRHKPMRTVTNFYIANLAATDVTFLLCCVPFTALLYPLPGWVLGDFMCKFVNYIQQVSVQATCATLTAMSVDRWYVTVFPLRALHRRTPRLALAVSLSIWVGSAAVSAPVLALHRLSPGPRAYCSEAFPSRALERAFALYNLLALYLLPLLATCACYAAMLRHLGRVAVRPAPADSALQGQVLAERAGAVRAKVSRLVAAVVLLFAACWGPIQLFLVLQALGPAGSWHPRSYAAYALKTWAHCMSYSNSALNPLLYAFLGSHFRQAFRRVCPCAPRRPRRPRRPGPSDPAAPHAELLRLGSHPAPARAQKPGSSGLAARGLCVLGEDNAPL
Chain of Muscarinic acetylcholine receptor M1 (Homo sapiens) (P11229 whole entry, looked up): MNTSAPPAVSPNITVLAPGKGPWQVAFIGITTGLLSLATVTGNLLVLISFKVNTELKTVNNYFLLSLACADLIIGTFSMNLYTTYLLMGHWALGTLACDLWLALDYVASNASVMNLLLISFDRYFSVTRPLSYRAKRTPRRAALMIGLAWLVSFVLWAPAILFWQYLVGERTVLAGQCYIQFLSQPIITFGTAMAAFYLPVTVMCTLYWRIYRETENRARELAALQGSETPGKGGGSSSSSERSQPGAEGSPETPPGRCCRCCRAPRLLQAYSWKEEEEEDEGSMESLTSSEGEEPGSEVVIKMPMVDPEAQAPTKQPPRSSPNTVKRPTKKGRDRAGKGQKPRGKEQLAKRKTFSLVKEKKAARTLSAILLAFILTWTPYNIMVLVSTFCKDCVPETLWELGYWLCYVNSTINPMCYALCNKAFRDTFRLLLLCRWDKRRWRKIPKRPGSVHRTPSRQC
Chain of 5-hydroxytryptamine receptor 2A (Homo sapiens) (P28223 whole entry, looked up): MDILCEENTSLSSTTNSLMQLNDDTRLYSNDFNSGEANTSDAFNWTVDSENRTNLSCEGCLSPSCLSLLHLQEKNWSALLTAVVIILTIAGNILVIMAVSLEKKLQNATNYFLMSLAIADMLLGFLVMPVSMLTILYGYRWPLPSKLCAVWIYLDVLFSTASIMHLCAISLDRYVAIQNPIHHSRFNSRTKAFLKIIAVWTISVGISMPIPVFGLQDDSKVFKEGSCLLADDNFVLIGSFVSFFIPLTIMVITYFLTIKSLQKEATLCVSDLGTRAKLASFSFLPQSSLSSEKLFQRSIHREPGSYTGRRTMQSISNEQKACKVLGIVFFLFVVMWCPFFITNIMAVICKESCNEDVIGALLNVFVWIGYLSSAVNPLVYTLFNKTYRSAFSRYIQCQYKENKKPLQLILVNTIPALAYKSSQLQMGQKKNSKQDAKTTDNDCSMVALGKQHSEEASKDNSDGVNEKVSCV
Chain of Beta-2 adrenergic receptor (Homo sapiens) (P07550 whole entry, looked up): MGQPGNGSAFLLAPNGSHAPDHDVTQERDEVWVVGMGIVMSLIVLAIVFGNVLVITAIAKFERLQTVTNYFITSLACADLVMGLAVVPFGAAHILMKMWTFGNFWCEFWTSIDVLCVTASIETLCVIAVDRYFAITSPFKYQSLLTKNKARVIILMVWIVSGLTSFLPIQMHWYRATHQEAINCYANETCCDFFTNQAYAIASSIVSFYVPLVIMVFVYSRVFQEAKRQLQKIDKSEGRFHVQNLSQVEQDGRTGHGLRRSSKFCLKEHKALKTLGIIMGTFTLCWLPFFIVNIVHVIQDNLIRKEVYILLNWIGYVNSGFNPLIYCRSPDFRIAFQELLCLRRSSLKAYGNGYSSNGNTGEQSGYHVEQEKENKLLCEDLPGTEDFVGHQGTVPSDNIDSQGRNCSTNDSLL
Chain of D(2) dopamine receptor (Homo sapiens) (P14416 whole entry, looked up): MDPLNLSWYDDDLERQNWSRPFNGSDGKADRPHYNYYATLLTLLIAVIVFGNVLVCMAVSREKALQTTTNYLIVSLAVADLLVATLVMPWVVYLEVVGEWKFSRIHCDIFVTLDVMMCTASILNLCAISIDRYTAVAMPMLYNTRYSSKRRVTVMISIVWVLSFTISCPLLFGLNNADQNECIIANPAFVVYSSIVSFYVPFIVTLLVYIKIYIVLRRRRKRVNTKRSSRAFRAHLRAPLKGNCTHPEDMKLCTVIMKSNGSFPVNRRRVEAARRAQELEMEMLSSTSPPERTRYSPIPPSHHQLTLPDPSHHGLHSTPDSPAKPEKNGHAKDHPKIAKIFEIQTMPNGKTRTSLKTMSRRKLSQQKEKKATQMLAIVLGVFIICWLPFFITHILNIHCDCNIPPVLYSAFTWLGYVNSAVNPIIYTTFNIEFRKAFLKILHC

Row | SMILES | Potency [1] | Potency [2] | Potency [3] | Potency [4] | Potency [5] | Potency [6] | Potency [7] | Potency [8] | Potency [9] | Potency [10] | Potency [11] | Potency [12] | Potency [13] | Potency [14] | Potency [15] | Potency [16] | Potency [17]
1 | O=C(O)c1cccc(Cl)c1 | inactive | inactive | inactive | inactive | inactive | inactive | inactive | inactive | inactive | inactive | inactive | inactive | inactive | inactive | inactive |  | 
2 | CC(=O)NNc1ccccc1 | inactive | inactive | inactive | inactive | inactive | inactive |  | inactive | inactive | inactive | inactive | inactive | inactive |  | inactive |  | 
3 | Cc1cc(C)c(C2=C(OC(=O)CC(C)(C)C)C3(CCCC3)OC2=O)c(C)c1 | inactive | inactive | inactive | inactive |  | inactive | inactive | inactive | inactive | inactive | inactive | inactive | inactive | inactive | inactive | inactive | inactive
4 | COP(=S)(OC)Oc1cc(Cl)c(I)cc1Cl | inactive | inactive | inactive | inactive | inactive | inactive | inactive | inactive | inactive | inactive | inactive | inactive | inactive | inactive | inactive | inactive | inactive
5 | C[C@H]1CC[C@@H]2[C@@H](C)[C@H]3[C@H](C[C@H]4[C@@H]5CC=C6CC(O[C@@H]7O[C@H](CO)[C@H](O)[C@H](O[C@@H]8O[C@H](CO)[C@@H](O)[C@H](O)[C@H]8O)[C@H]7O[C@H]7O[C@@H](C)[C@H](O)[C@@H](O)[C@H]7O)CC[C@]6(C)[C@H]5CC[C@]34C)N2C1 (stereo partly specified) | 22.4 µM (active) | 10.1 µM (active) | inactive | inactive |  | inactive | inactive | inactive |  | inactive | inactive | inactive | inactive | inactive |  | inactive | inactive
6 | CCNC(=O)NC(=O)/C(C#N)=N/OC | inactive | inactive | inactive | inactive |  | inactive | inactive | inactive | inactive | inactive | inactive |  | inactive | inactive | inactive |  | inactive
7 | CCCSP(=O)(OCC)SCCC | inactive | inactive | inactive | inactive | inactive | inactive |  | inactive | inactive | inactive | inactive |  |  | inactive | inactive |  | inactive
8 | Nc1c(Cl)c(Cl)c(Cl)c(Cl)c1Cl | inactive | inactive | inactive | inactive | inactive | inactive | inactive | inactive | inactive | inactive | inactive | inactive |  | inactive |  |  | inactive
